Assay outcomes (PubChem)
In the library only some 16% were active in any assay of this set; here they are far more common.
DT40 TDP1 CPT – qHTS for Inhibitors of human tyrosyl-DNA phosphodiesterase 1 (TDP1): qHTS in cells in presence of CPT; chicken DT40 Tdp1-/-;hTDP1 cells + 20 nM CPT, ATP luminescence, 48 h; Potency, µM (doses to about 46.2 µM), most hits filed as inhibitors; actives 12% (n = 420,000); AID 686979, 2013; note: nearly all actives have a fitted effect of over 55% in size
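Chicken DT40 Tdp1-/- cells complemented with human TDP1, 400 cells/well, exposed to compounds plus 20 nM camptothecin for at least 48 h at 37 C; viability read as ATP content by CellTiter-Glo luminescence.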
TDP1 cell noCPT – qHTS for Inhibitors of human tyrosyl-DNA phosphodiesterase 1 (TDP1): qHTS in cells in absence of CPT; AID 686978, 2013; Potency, µM (highest dose often 46.2 µM), most hits filed as inhibitors; DT40 Tdp1-/- hTDP1 cells, no CPT, ATP luminescence, 48 h; actives 15% (n = 420,000); note: nearly all actives have a fitted effect of over 55% in size
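Growth of hTDP1-complemented DT40 Tdp1-knockout cells is measured by ATP luminescence after at least 48 hr compound exposure at 37 °C, with DMSO substituting for the 20 nM CPT used in the parallel screen.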
TDP1 inh – qHTS Assay for Inhibitors of Tyrosyl-DNA Phosphodiesterase (TDP1). recombinant TDP1, AlphaScreen DNA substrate cleavage. Potency, µM (top dose mostly 130 µM), actives largely listed as inhibitors. actives 0.28% (n = 350,000); note: nearly all actives have a fitted effect of over 40% in size
Target sequence (Q9NUW8 whole entry, looked up): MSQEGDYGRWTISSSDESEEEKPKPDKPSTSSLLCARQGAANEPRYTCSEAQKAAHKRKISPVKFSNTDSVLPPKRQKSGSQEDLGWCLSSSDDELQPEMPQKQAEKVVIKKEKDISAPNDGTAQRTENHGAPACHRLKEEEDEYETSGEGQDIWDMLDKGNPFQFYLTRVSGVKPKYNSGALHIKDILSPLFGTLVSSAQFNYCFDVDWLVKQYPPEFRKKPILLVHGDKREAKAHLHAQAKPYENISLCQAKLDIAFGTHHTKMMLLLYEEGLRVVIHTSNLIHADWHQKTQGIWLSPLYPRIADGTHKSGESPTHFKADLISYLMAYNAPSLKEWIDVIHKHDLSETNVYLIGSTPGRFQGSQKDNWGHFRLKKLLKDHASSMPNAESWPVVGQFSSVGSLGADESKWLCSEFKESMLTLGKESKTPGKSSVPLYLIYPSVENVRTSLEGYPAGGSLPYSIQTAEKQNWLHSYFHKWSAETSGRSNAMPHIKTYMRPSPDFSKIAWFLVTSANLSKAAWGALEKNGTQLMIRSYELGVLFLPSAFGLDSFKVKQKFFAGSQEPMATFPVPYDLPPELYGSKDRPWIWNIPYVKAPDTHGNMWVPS
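Tdp1 1 nM final; 15 min RT w/ cpd; substrate 15 nM, 5 min; beads 10 ug/ml, 10 min; AlphaScreen read. Neg ctrl: no enzyme.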
uPA generation – qHTS for Inhibitors of Cell Surface uPA Generation; cell surface uPA generation assay, qHTS; Potency, µM (series often up to 38.3 µM), hits mostly inhibitors; actives 0.31% (n = 330,000); active = well fitted inhibition curve with a large enough effect; inconclusive = small, poorly fitted or top-dose-only effect; inactive = no such curve, though single readings can be large or run the other way; tested in mouse RAW 264.7 cells; note: nearly all actives have a fitted effect of over 55% in size
miR-21 act – qHTS Assay for Modulators of miRNAs and/orActivators of miR-21. HeLa miR-21 FLuc reporter, luciferase, 48 h. 340,000 tested, under 10 active. Potency, µM (titrated, usually from 38.3 µM), hits mostly activators;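 note: miR-21 action dims this reporter so a rising signal means less miR-21 action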
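HeLa cells endogenously expressing miR-21, stably carrying CMV-driven firefly luciferase with a downstream miR-21 binding site, 2000 cells/well. Titrations up to approximately 40 uM, 48 hours; luciferase luminescence read.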
Numbers stand for hits; [ ] = another dose, or the depositor's remark. Unless noted, calls come from the whole dose curve; as a rule, active = well fitted curve in the direction sought with a large enough effect; inconclusive = small, poorly fitted or top-dose-only effect, or another doubt; inactive = no such curve, though single readings can be large; an effect the other way counts as inactive or inconclusive.

How did Cc1ccc(S(=O)(=O)N2CCC(=O)N([C@H](COCc3ccc(Cl)cc3)Cc3ccccc3)CC2)cc1 do in these assays?
DT40 TDP1 CPT: inconclusive; TDP1 cell noCPT: inconclusive; TDP1 inh: inactive

How did C=CCn1c(N)c(C(=O)OC(C)CC)c2nc3ccccc3nc21 (stereo not drawn) do in these assays?
DT40 TDP1 CPT: inactive; TDP1 cell noCPT: inconclusive; TDP1 inh: inactive; uPA generation: inactive; miR-21 act: inactive

Results for O=[N+]([O-])c1cccc(-c2nc(NCc3ccccc3)c3ccccc3n2)c1 ?
DT40 TDP1 CPT: inconclusive; TDP1 cell noCPT: inconclusive; TDP1 inh: inactive; uPA generation: inactive; miR-21 act: inactive

Results for Cc1ccc(Nc2nc(NCc3ccco3)nc3nccnc23)cc1 ?
DT40 TDP1 CPT: inconclusive; TDP1 cell noCPT: inactive; TDP1 inh: inactive

What do the screens show for `Cc1cccc(C(=O)N2CCc3cc(CNS(=O)(=O)c4cccs4)ccc32)c1`?
DT40 TDP1 CPT: 23.1µM; TDP1 cell noCPT: 20.6µM; TDP1 inh: inactive; miR-21 act: inactive

What do the screens show for `O=C(Nc1nc(-c2ccccc2)cs1)c1ccc2c(=O)n3c(nc2c1)CCCCC3`?
DT40 TDP1 CPT: 16.4µM; TDP1 cell noCPT: 8.2µM; TDP1 inh: inactive; uPA generation: inactive; miR-21 act: inactive

What do the screens show for `CCN(CC(F)(F)C(F)F)S(=O)(=O)c1ccc(NC(=O)OC)cc1`?
DT40 TDP1 CPT: 26µM; TDP1 cell noCPT: 16µM; TDP1 inh: inactive; uPA generation: inactive; miR-21 act: inactive

What do the screens show for `O=C1/C(=C/c2cccc(Cl)c2)SC(=S)N1CCC(=O)N1CCCCC1CCO` (stereo not drawn)?
DT40 TDP1 CPT: inconclusive; TDP1 cell noCPT: inconclusive; TDP1 inh: inactive; uPA generation: inactive; miR-21 act: inactive

How did O=C(NNC(=O)C1COc2ccccc2O1)c1ccccc1 (stereo not drawn) do in these assays?
DT40 TDP1 CPT: inactive; TDP1 cell noCPT: inactive; TDP1 inh: inactive; miR-21 act: inactive

Results for Cc1ccc2nc(CSc3nnc(-c4ccco4)o3)cc(=O)n2c1 ?
DT40 TDP1 CPT: inconclusive; TDP1 cell noCPT: inactive; TDP1 inh: 17.8µM; uPA generation: inactive; miR-21 act: inactive

Results for Cc1ccc(CSc2nc3c(c(=O)[nH]2)C(c2ccncc2)C2=C(CCCC2=O)N3)cc1 (stereo not drawn) ?
DT40 TDP1 CPT: inactive; TDP1 cell noCPT: inactive; TDP1 inh: inactive; uPA generation: inactive; miR-21 act: inactive

What do the screens show for `COc1ccccc1CN1C[C@@H]2C[C@@H](c3cccc(C)c3)N3CCC[C@@]23C1=O`?
DT40 TDP1 CPT: inactive; TDP1 cell noCPT: inconclusive; uPA generation: inactive; miR-21 act: inactive

How did CCOC(=O)c1ccc(N2C(=O)c3[nH]nc(-c4ccc(C)cc4)c3C2c2cccs2)cc1 (stereo not drawn) do in these assays?
DT40 TDP1 CPT: 16µM; TDP1 cell noCPT: 16µM; TDP1 inh: inactive; miR-21 act: inconclusive

Results for Cc1nn(-c2ccccc2)c(Cl)c1/C=C1\SC(=S)NC1=O ?
DT40 TDP1 CPT: inconclusive; TDP1 cell noCPT: inconclusive; TDP1 inh: inactive; uPA generation: inactive; miR-21 act: inactive

Results for COc1ccc(N(C(=O)c2snc(C(N)=O)c2N)C(C(=O)NCc2ccccc2)c2ccc(F)cc2)c(OC)c1 (stereo not drawn) ?
DT40 TDP1 CPT: 26µM; TDP1 cell noCPT: inconclusive; uPA generation: inactive; miR-21 act: inactive

Results for COc1ccccc1N(C)S(=O)(=O)c1ccc(Cl)c(C(=O)Nc2cccc(C)n2)c1 ?
DT40 TDP1 CPT: 18.4µM; TDP1 cell noCPT: 16.4µM; TDP1 inh: inactive; uPA generation: inactive

How did CCCOc1ccc(CN(CCC#N)C(=S)NC(=O)c2ccccc2)cc1 do in these assays?
DT40 TDP1 CPT: 7.31µM; TDP1 cell noCPT: 5.17µM; uPA generation: inactive; miR-21 act: inactive

Results for O=C(Nc1cnns1)Oc1ccccc1 ?
DT40 TDP1 CPT: inactive; TDP1 cell noCPT: inactive

How did Cc1ccc(S(=O)(=O)N(C)C)cc1NC(=O)COC(=O)Cc1ccsc1 do in these assays?
DT40 TDP1 CPT: inactive; TDP1 cell noCPT: inactive; uPA generation: inactive

How did CC1C=CCCOC1c1ccccc1 (stereo not drawn) do in these assays?
TDP1 inh: inactive[21 µM]

What do the screens show for `CCOc1cc(C2Nc3ccccc3C(=O)N2c2ccccc2OC)ccc1O` (stereo not drawn)?
DT40 TDP1 CPT: inactive; TDP1 cell noCPT: inactive; TDP1 inh: inactive; uPA generation: inactive; miR-21 act: inactive

How did c1ccc(-c2ccccc2OCCCN2CCOCC2)cc1 do in these assays?
DT40 TDP1 CPT: inactive; TDP1 cell noCPT: inactive; TDP1 inh: inactive; uPA generation: inactive; miR-21 act: inactive

How did O=C(Nc1ccc(F)c(Cl)c1)c1ccc2sc([C@H]3C[C@H](O)[C@@H](CO)O3)nc2c1 do in these assays?
DT40 TDP1 CPT: 18µM; TDP1 cell noCPT: 21µM

Results for COc1ccc(-c2nsc(C(=O)N(c3ccc(F)cc3)C(C(=O)NC3CCCC3)c3ccc(OC)cc3)c2N)cc1 (stereo not drawn) ?
DT40 TDP1 CPT: 16µM; TDP1 cell noCPT: 16µM; TDP1 inh: inactive; uPA generation: inactive; miR-21 act: inactive

How did COc1ccc(C(=O)N/N=C/c2sc(=O)n(Cc3cccc(C(=O)O)c3)c2Cl)cc1 do in these assays?
DT40 TDP1 CPT: inactive; TDP1 cell noCPT: inactive; TDP1 inh: inactive; uPA generation: inactive; miR-21 act: inactive

Results for CCN(CC)c1ccc(NC(=O)C2=CC=CN3CCS(=O)(=O)N=C23)cc1 ?
DT40 TDP1 CPT: inactive; TDP1 cell noCPT: inactive; TDP1 inh: inactive; uPA generation: inconclusive

What do the screens show for `CCC1(C2CCN(Cc3c(C)[nH]c4ccccc34)CC2)NC(=O)N(Cc2ccc3c(c2)OCO3)C1=O` (stereo not drawn)?
DT40 TDP1 CPT: 23µM; TDP1 cell noCPT: 16µM

Results for Cc1nc(-c2cccc(NC(=O)c3cccc(S(=O)(=O)N4CCCC4)c3)c2)cs1 ?
DT40 TDP1 CPT: inconclusive; TDP1 cell noCPT: 23µM; TDP1 inh: inactive; uPA generation: inactive

Results for COC(=O)CCc1sc(Nc2ccccc2)nc1-c1ccc(OC)cc1 ?
DT40 TDP1 CPT: inconclusive; TDP1 cell noCPT: 16µM; TDP1 inh: inactive; uPA generation: inactive; miR-21 act: inactive

What do the screens show for `CC(OC(=O)c1ccccc1C(=O)N(C)Cc1ccccc1)C(=O)NC1(C#N)CCCCC1` (stereo not drawn)?
DT40 TDP1 CPT: inactive; TDP1 cell noCPT: inactive; TDP1 inh: inactive; uPA generation: inactive

Results for Cc1sc2nc(SCC(=O)NCc3ccco3)n(C)c(=O)c2c1C ?
DT40 TDP1 CPT: inactive; TDP1 cell noCPT: inconclusive; TDP1 inh: inactive; uPA generation: inactive; miR-21 act: inactive

What do the screens show for `CC1CC(C)CN(c2oc(-c3ccco3)nc2C#N)C1` (stereo not drawn)?
DT40 TDP1 CPT: 18µM; TDP1 cell noCPT: 21µM; TDP1 inh: inactive; uPA generation: inactive; miR-21 act: inactive

How did c1ccc(COc2ccc(OCCCCN3CCCC3)cc2)cc1 do in these assays?
DT40 TDP1 CPT: inconclusive; TDP1 cell noCPT: 23µM; TDP1 inh: inactive; uPA generation: inactive; miR-21 act: inactive

How did CC12CCC(C(=O)Nc3cccc(Cl)c3)(C(Br)C1=O)C2(C)C (stereo not drawn) do in these assays?
DT40 TDP1 CPT: inconclusive; TDP1 cell noCPT: 18.4µM; TDP1 inh: inactive; uPA generation: inactive; miR-21 act: inactive
